Compound activity (PubChem BioAssay)
Shown are actives, neighbours in structure and some others; about 18% of the full set was active somewhere.
IL-1B inflam inh – qHTS for Inhibitors of Inflammasome Signaling: IL-1-beta AlphaLISA Primary Screen | activity change, % at 57.5 µM | 360,000 tested, 4.7% active | THP-1 LPS/ATP IL-1B secretion, AlphaLISA, 16 h; stronger effect = lower value; in the data active = activity change below about -50%; inconclusive = mostly about -30% to -49%
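THP-1 cells pretreated 1 hr with compounds (up to 57.5 uM final), then stimulated with LPS (250 ng/mL final) plus ATP (1.25 mM final); secreted IL-1B measured by AlphaLISA after 16 hr, decreased signal indicating inhibition.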
TDP1 cell noCPT – qHTS for Inhibitors of human tyrosyl-DNA phosphodiesterase 1 (TDP1): qHTS in cells in absence of CPT; DT40 Tdp1-/- hTDP1 cells, no CPT, ATP luminescence, 48 h; Potency, µM (titrated, usually from 46.2 µM), most hits filed as inhibitors; 420,000 tested, 15% active; AID 686978, 2013; note: nearly all actives have a fitted effect of over 55% in size
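Cells were dispensed at 400 per well, compounds added by pin tool, plates incubated ≥48 hr at 37 °C, then CellTiter-Glo added for 30 min at room temperature before luminescence reading. Line: DT40 Tdp1-/- complemented with hTDP1; camptothecin omitted.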
TGFb SMAD3 inh – qHTS for Inhibitors of TGF-b; HepG2 CAGA-GFP TGF-b/SMAD3 reporter, GFP fluorescence, 18 h; TGF-beta stimulated, 500 pg/mL final; Potency, µM (top dose mostly 46.1 µM), most hits filed as inhibitors; 410,000 tested, 1.2% active; AID 588855, 2011; note: nearly all actives have a fitted effect of over 65% in size
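Read-out: total well GFP (ex488/em500-530) summed from mean per-cell fluorescence. Cells: HEPG2 CAGA-GFP, 1% FBS DMEM, 18 h at 37 degrees C with 500 pg/mL final TGF-beta. Unstimulated wells served as the full-inhibition control; stimulated DMSO wells = 0%.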
DT40 TDP1 CPT – qHTS for Inhibitors of human tyrosyl-DNA phosphodiesterase 1 (TDP1): qHTS in cells in presence of CPT; chicken DT40 Tdp1-/-;hTDP1 cells + 20 nM CPT, ATP luminescence, 48 h; Potency, µM (series often up to 46.2 µM), actives largely listed as inhibitors; 420,000 tested, 12% active; note: nearly all actives have a fitted effect of over 55% in size
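Cell growth measured by CellTiter-Glo luminescence after a minimum 48 h, 37 C compound exposure with 20 nM CPT in Tdp1-knockout DT40 cells stably expressing hTDP1, seeded 400/well; qHTS titration format.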
HepG2 tox – qHTS for Inhibitors of TGF-b: Cytotox Counterscreen; HepG2 CAGA-GFP viability, ATP luminescence, 18 h; Potency, µM (doses to about 46.1 µM), most hits filed as cytotoxic; 410,000 tested, 0.76% active; AID 588856, 2011
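CellTiter-Glo luminescence gave cytotoxicity after 18 hours at 37 degrees C. The cells were HepG2 CAGA-GFP in 1% FBS DMEM, stimulated with 500 pg/mL TGF-beta after compound addition. %Activity was normalised to no-cell wells (complete cell-killing) and DMSO (no toxicity), and curves were fitted and classified.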
TDP1 inh – qHTS Assay for Inhibitors of Tyrosyl-DNA Phosphodiesterase (TDP1); Tyrosyl-DNA phosphodiesterase 1 (Homo sapiens), Q9NUW8; recombinant TDP1, AlphaScreen DNA substrate cleavage; Potency, µM (highest dose often 130 µM), most hits filed as inhibitors; 350,000 tested, 0.28% active; note: nearly all actives have a fitted effect of over 40% in size
Target sequence (Q9NUW8 whole entry, looked up): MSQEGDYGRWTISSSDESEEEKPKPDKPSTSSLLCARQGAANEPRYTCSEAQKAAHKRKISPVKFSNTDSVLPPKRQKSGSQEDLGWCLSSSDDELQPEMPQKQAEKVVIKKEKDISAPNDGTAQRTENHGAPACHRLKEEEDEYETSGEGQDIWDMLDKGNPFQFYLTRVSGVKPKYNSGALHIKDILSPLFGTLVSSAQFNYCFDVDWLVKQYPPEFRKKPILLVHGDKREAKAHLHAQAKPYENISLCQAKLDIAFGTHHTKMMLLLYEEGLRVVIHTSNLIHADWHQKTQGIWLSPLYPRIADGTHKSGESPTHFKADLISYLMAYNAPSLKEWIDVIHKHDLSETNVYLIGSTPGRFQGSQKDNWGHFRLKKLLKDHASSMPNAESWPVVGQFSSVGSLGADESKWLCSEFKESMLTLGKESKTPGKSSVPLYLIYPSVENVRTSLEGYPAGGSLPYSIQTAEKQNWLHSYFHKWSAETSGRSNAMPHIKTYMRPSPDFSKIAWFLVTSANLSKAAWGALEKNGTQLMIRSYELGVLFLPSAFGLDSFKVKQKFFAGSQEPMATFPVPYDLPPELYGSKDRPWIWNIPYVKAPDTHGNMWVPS
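Enzyme-compound mixtures sat 15 min at room temperature, followed by a 5 min reaction with 15 nM final substrate and 10 min with AlphaScreen beads. Recombinant human Tdp1 was used at 1 nM final.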
Hits are given with their value; 0 = inactive; ? = inconclusive; - = not tested or not shown. Unless noted, calls come from the whole dose curve; as a rule, active = well fitted curve in the direction sought with a large enough effect; inconclusive = small, poorly fitted or top-dose-only effect, or another doubt; inactive = no such curve, though single readings can be large; an effect the other way counts as inactive or inconclusive.

SMILES	IL-1B inflam inh	TDP1 cell noCPT	TGFb SMAD3 inh	DT40 TDP1 CPT	HepG2 tox	TDP1 inh
CCN1C[C@@H]2[C@@H]3C(=O)N(Cc4ccccc4)C(=O)[C@@H]3[C@](Cc3ccccc3)(C(=O)OC)N2C1=NC	0	0	0	0	0	-
CCC(Oc1ccccc1)C(=O)N1CCN(S(=O)(=O)c2ccccc2)CC1 (configuration not stated)	0	?	0	0	0	0
CCc1ccc(NC(=O)N(Cc2c[nH]c3ccccc23)C2CCCCCC2)cc1	-	7.31µM	0	20.6µM	0	0
CC[C@@H](C)C(NC(=O)OC(C)(C)C)c1cn([C@@H](CCC(=O)OC(C)(C)C)C(=O)N2CCN(C(=O)OC(C)(C)C)CC2)nn1 (some centres not stated)	?	15µM	0	?	0	0
Cn1ncc2c(NCCc3ccccc3)nc(Cl)nc21	0	21µM	?	23µM	0	-
Cc1[nH]nc2c1C(c1ccc(-c3ccc(Cl)cc3)o1)C(C#N)=C(N)O2 (configuration not stated)	-100.8	?	?	13µM	0	0
CC(C)(C)c1cc(C(=O)NNc2cc(C(F)(F)F)ccc2Cl)n(Cc2ccccc2)n1	-80.2	20.6µM	11.2µM	?	10µM	0
CS(=O)(=O)Nc1cccc(-c2cncnc2NCc2cccs2)c1	-	0	-	0	-	-
CCCN(CCC)CCCNC(=O)c1cc2c(=O)[nH]c3ccccc3c2s1	-73	0	0	0	0	-
COc1ccc(CC2(C)OC(c3ccc(Cl)cc3)=NN2C(C)=O)cc1 (configuration not stated)	0	?	0	?	0	0
C/C=C/c1ccc(OCCCCNCc2ccco2)c(OC)c1	-58	?	0	26µM	0	0
O=C(COC(=O)Cc1n[nH]c(=O)c2ccccc12)NNC(=O)c1ccc(Cl)cc1	0	23µM	?	21µM	0	0
Cc1ccc(S(=O)(=O)N(C)C)cc1NC(=O)c1cc(-c2ccncc2)nc2ccccc12	0	4.1µM	0	?	0	0
CCN(CC(=O)Nc1c(F)cccc1F)C(=O)c1c(-c2ccccc2Cl)noc1C	0	?	0	0	0	-
O=[N+]([O-])c1ccc(NC2CCCCC2)nc1	0	0	0	0	0	-
COc1cc(Cl)ccc1OCc1cc(C(=O)N(C)CC2CCCCO2)no1 (configuration not stated)	0	0	0	0	0	0
Cc1cnc2ccc3ccccc3c2c1C	-	?	0	?	0	-
O=C1CCc2cc(S(=O)(=O)Nc3cccc(-c4ccccc4)c3)ccc2N1	-	-	-	-	-	0
CCOC(=O)c1[nH]c(C)c(C(=O)Nc2ccc(Cl)cc2)c1C	0	0	0	0	0	0
CCN(CC)S(=O)(=O)c1cc(NC(=O)C2CCN(c3ncnc4sc(C)c(C)c34)CC2)ccc1Cl	0	21µM	?	15µM	0	0
CCN(CC(=O)Nc1ccc(OC)cc1)CC(=O)Nc1ccc(Cl)cc1F	0	0	0	0	0	0
Nn1c(SCC(=O)Nc2ccc3c(c2)OCCO3)nncc1=O	?	0	0	0	0	0
O=C(C1=C[C@H](c2ccc(C(F)(F)F)cc2)C[C@H](OCc2ccc(CO)cc2)O1)N1CCCCCCC1	0	?	?	?	0	0
CCN(CC)c1ccc2c(c1)C(=O)N(C)C2=O	0	0	0	?	0	0
CCc1nn(CCCC(=O)N(C)Cc2ccccc2)c(=O)c2cc3occc3n12	0	?	?	16µM	0	0
SMILES	IL-1B inflam inh	TDP1 cell noCPT	TGFb SMAD3 inh	DT40 TDP1 CPT	HepG2 tox	TDP1 inh
CC1CCN(CC(=O)Nc2ccc(S(=O)(=O)N3CCCC(C)C3)cc2)CC1 (configuration not stated)	-51	0	?	?	0	-
CCN(CC)CCCNC(=O)c1cc2c(-c3cccc(OC)c3)nn(C)c2s1	?	14.6µM	0	?	0	-
CC(C)(C)NC(=O)c1ccc(Sc2ccccc2)c([N+](=O)[O-])c1	0	8.2µM	?	?	0	0
CN(C(=O)c1cccc(NC(=O)Cc2cccc(NC(=O)C3CCN(C(=O)C4CCCCC4)CC3)c2)c1)C1CCC1	0	0	0	0	0	-
C[C@@H]1[C@H]2CCCC[C@H]2CN(C(=O)OC(C)(C)C)[C@@H]1CC(=O)c1ccccc1	0	16µM	0	?	0	0
Cn1c(SCC(=O)N2CCCc3ccccc32)nnc1-c1ccccc1	0	0	0	0	0	0
COc1ccc(Cl)cc1NC(=O)CN(C)C(=O)Cc1n[nH]c(=O)c2ccccc12	0	0	0	?	0	0
COC(=O)c1cc(Cn2nc(C(=O)O)c3ccccc3c2=O)oc1C	0	0	0	0	0	-
COc1ccc(C(=O)O/N=C(\N)Cc2ccc(Cl)c(Cl)c2)cc1OC	0	?	?	16.4µM	0	0
Nc1ccc(NC(=O)c2cccs2)cc1	0	0	0	0	0	0
Cn1c(SCc2ccccc2)nccc1=O	0	0	0	0	0	-
CCOc1ccc(NC(=O)c2ccncc2)cc1	0	0	0	0	0	0
CCOc1ccc(-c2c(C)sc3nc[nH]c(=O)c23)cc1	0	16µM	0	?	0	-
CCC(=O)O[C@]1(C(=O)SCF)[C@H](C)C[C@H]2[C@@H]3C[C@H](F)C4=CC(=O)C=C[C@]4(C)[C@@]3(F)[C@@H](O)C[C@@]21C	-	0	-	0	-	-
Nc1nc2ccccc2n1CCOc1ccc(F)cc1	-51.0	23.1µM	0	?	0	-
CCN(CC)c1ccc(NC(=O)c2cc(CN3CCCC3)on2)c(C)c1	-	13µM	0	16.4µM	0	0
O=C(CN1CCCC1)Nc1ccc(-c2nc3cc(NC(=O)CN4CCCC4)ccc3o2)cc1	-55.9	11.6µM	?	18.4µM	0	0
Cc1ccccc1CN1CCN(CC(=O)NCc2ccc3c(c2)OCO3)C1=O	0	0	0	0	0	0
C/C(=N\NC(=O)c1ccc(NS(=O)(=O)c2cccs2)cc1)c1ccc2c(c1)OCO2	0	?	0	?	0	0
COc1ccc(-c2c(C)[nH]n3c(=O)c(Cc4ccccc4)c(C)nc23)cc1	0	20.6µM	?	13µM	0	0
